Screening results: PubChem BioAssay, National Center for Advancing Translational Sciences (NCATS)
Most compounds without a hit are left out; they make up all but 2.3% or so of the library.
15-hLO inh: 15-hLO (ALOX15) enzyme inhibition; P16050; 1.4% of 74,000 active; AID 887; purified 15hLO-1, xylenol orange hydroperoxide absorbance; Potency, µM (series often up to 57.1 µM), usual class: inhibitors; note: nearly all actives have a fitted effect of over 55% in size
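Inhibition is scored from a chromogenic endpoint. After 15 min enzyme-compound contact, arachidonic acid (50 uM final) reacts 6 min with 40 nM 15hLO-1 at room temperature, then Fe-XO reagent is added for 30 min and absorbance ratio recorded.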
HBB splice mod: hemoglobin beta splicing modulation. HBB splicing reporter cell assay, activation; EGFP reporter with mutant IVS2-654 intron; response scale: normalised to 500 nM splice-correcting PNA. Potency, µM (series often up to 46.1 µM), most hits filed as activators. 0.06% of 65,000 active
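Compounds were applied for 2 days to HeLa EGFP-654 cells, 500/well in Optimem with 2% FCS. The reporter's EGFP is disrupted by mis-splicing of beta-globin intron IVS2-654. Readout: summed well GFP fluorescence from 488 nm laser scanning; reference was 500 nM antisense […] 654 PNA.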
GFP derepression: epigenetic GFP locus derepression in mouse cells; 0.09% of 68,000 active; AID 597; Potency, µM (series often up to 46.1 µM); mouse C127i GFP locus derepression, cytometry, 30 h
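Read-out is the number of GFP-positive cells, scored as fluorescent objects 20 to 120 um wide, reflecting derepression of a silenced CMV-GFP reporter in murine C127i cells after 30 h compound exposure at 37 C.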
Tau filament bind: binds recombinant human tau filaments | P10636 | recombinant tau filaments, thioflavin S fluorescence, 15 h; filaments grown with octadecylsulfate alongside compound | 2% of 71,000 active | Potency, µM (highest dose often 57.1 µM) | AID 596;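 note: actives lower thioflavin S fluorescence by blocking filaments or displacing dye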
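ThS-based fibril read: tau 1 uM final, inducer ODS 30 uM final, 37 C for 15 h, ex 450/em 510 nm.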
ALOX15B inhib: 15-hLO-2 (ALOX15B) enzyme inhibition; O15296; purified 15hLO-2, xylenol orange hydroperoxide absorbance; Potency, µM (series often up to 57.1 µM), hits mostly inhibitors; 0.56% of 110,000 active; AID 881; note: nearly all actives have a fitted effect of over 60% in size
Target sequence (O15296 whole entry, looked up): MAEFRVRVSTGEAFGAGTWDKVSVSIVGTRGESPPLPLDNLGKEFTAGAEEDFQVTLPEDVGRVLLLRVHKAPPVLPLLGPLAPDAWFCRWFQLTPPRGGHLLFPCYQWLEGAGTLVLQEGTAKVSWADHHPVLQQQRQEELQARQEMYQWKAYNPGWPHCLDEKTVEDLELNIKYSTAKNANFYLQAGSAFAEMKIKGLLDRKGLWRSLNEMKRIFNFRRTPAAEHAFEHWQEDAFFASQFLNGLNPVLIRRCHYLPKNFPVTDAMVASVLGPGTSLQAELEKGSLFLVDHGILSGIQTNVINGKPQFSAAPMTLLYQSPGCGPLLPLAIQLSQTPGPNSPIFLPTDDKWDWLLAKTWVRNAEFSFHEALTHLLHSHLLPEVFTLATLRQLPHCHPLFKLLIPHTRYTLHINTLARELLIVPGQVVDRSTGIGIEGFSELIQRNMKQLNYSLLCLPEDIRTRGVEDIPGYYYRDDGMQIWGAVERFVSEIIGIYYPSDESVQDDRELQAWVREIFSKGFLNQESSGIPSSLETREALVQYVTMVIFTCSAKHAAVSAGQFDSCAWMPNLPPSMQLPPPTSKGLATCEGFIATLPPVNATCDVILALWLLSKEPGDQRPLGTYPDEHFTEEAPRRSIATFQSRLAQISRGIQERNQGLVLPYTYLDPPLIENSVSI
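Purified human 15hLO-2 (50 nM final) preincubated with compounds 15 min at room temperature in 25 mM Hepes pH 7.5, 0.01% Triton X-100, then 45 uM arachidonic acid added for 90 min; hydroperoxide detected via ferrous/xylenol orange, 573/405 nm absorbance ratio.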
Ub-GFP proteasome: proteasome inhibitors stabilizing ubiquitin-GFP reporter; Ubiquitin-GFP reporter cells, proteasome inhibition, GFP fluorescence; response scale: untreated = 0%, 10 µM MG-132 = 100%; Potency, µM (titrated, usually from 45.9 µM), most hits filed as activators; 67,000 tested, under 10 active; active = well fitted activation curve with a large enough effect, not every such curve was filed as active; inconclusive = small, poorly fitted or top-dose-only effect, or another doubt; inactive = no such curve, though single readings can be large or run the other way
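U2OS Ub(G76V)-GFP reporter; O/N plating, 0.5% FBS; cpd 46 uM–2.9 nM, 4 h, 37 °C; GFP+ cell count, 488/515 nm; norm. to basal vs 10 uM MG-132; CRC fit.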
Numbers stand for hits; – = inactive; ? = inconclusive; · = not tested or not shown; [ ] = remark or other dose. Unless noted, calls come from the whole dose curve; as a rule, active = well fitted curve in the direction sought with a large enough effect; inconclusive = small, poorly fitted or top-dose-only effect, or another doubt; inactive = no such curve, though single readings can be large; an effect the other way counts as inactive or inconclusive.

SMILES	15-hLO inh	HBB splice mod	GFP derepression	Tau filament bind	ALOX15B inhib	Ub-GFP proteasome
C[C@H](Oc1ccc(Oc2cnc3ccc(Cl)cc3n2)cc1)C(=O)O	?	–[9.22 µM]	–[9.22 µM]	–[11.4 µM]	–[11.4 µM]	–[9.17 µM]
COc1ccccc1CN1C(=O)[C@@H]2C(CC(N)=O)NC3(C(=O)Nc4c3ccc(Cl)c4C)[C@@H]2C1=O (some centres undefined)	–	–	–	–	–	–
C[C@H]1C[C@H]2[C@H]3CCC4=CC(=O)C=C[C@@]4(C)[C@]3(F)[C@H](O)C[C@]2(C)[C@@]1(O)C(=O)COP(=O)(O)O	–[11.4 µM]	–[9.22 µM]	–[9.22 µM]	–[11.4 µM]	–[11.4 µM]	–[9.17 µM]
CCOC(=O)C1=C[C@@]2(CC)CCCN3CCc4c(n1c1ccccc41)C32 (some centres undefined)	–	·	·	·	–	·
Cc1ccc(-c2cc(C(=O)NCCCn3ccnc3)c3cc(Br)ccc3n2)o1	?	–	–	16µM	–	–
COC(=O)[C@H](CCSC)NC(=O)Nc1cc(C)ccc1C	–	–	–	–	–	–
O=C(O)[C@@H]1Cc2c([nH]c3ccccc23)[C@@H](CCCCO)N1	–[11.4 µM]	–[9.22 µM]	–[9.22 µM]	–[11.4 µM]	–[11.4 µM]	–[9.17 µM]
O=C(O)/C(Cc1ccc([N+](=O)[O-])cc1)=N/O	–[11.4 µM]	–[9.22 µM]	–[9.22 µM]	–[11.4 µM]	–[11.4 µM]	–[9.17 µM]
CC(C)(C(=O)O)c1ccc([C@@H](O)CCCN2CCC(C(O)(c3ccccc3)c3ccccc3)CC2)cc1	–	–	–	–	–	–
COc1cc(-c2ccc(N=Nc3ccc4c(S(=O)(=O)O)cc(S(=O)(=O)O)c(N)c4c3O)c(OC)c2)ccc1N=Nc1ccc2c(S(=O)(=O)O)cc(S(=O)(=O)O)c(N)c2c1O	?	–	?	12.6µM	25.1µM	–
Cc1nc2cccc([N+](=O)[O-])c2n1CCCN(C)C	–[11.4 µM]	–[9.22 µM]	–[9.22 µM]	–[11.4 µM]	–[11.4 µM]	–[9.17 µM]
Cn1c(N)c(C(=O)NCc2ccccc2)sc1=S	12.6µM	–	–	–	–	–
Oc1ccc(C=Nc2ccc(N3CCOCC3)cc2)c(O)c1	?	–	–	20µM	?	–
O=C(Nc1ccc(N2CCCC2)cc1)C(Cl)c1ccccc1 (centres undefined)	·	·	·	·	13µM	·
CCNc1sc(C(=O)c2cccs2)c(N)c1-c1nc2ccccc2s1	?	–	–	12.6µM	–	–
COc1ccc2c3c([nH]c2c1)[C@H]1C[C@@H]2[C@@H](C[C@@H](O)[C@H](OC)[C@H]2C(=O)O)CN1CC3	–[11.4 µM]	–[9.22 µM]	–[9.22 µM]	–[11.4 µM]	–[11.4 µM]	–[9.17 µM]
CCOc1ccc(OCC)c(NS(=O)(=O)c2cccc3nsnc23)c1	–	–	–	25.1µM	–	–
CN(C)c1nc(-c2ccoc2)nc2ccccc12	?	–	–[9.22 µM]	16µM	–	–
Cc1nnc2ccc(N3CCN(C(=O)c4ccccc4)CC3)nn12	–	–	–	–	–	–
O=C(O)CCC(=O)c1ccc[nH]1	–[11.4 µM]	–[9.22 µM]	–[9.22 µM]	–[11.4 µM]	–[11.4 µM]	–[9.17 µM]
O=C1C(C2=C(O)c3ccccc3C2=O)=Nc2ccccc21	–	·	?	6.31µM	?	–
CC(=O)Nc1ccc2c(c1)/C(=C/c1ccc([N+](C)(C)C)cc1)c1ccccc1-2	–[11.4 µM]	–[9.22 µM]	–[9.22 µM]	3.2µM	–[11.4 µM]	–[9.17 µM]
Cc1cc(C)cc(N(CC(=O)O)S(=O)(=O)c2cccnc2)c1	–	–	·	–	·	–
C=CCn1cnc2c(c1=O)c1nc3ccccc3nc1n2/N=C/c1cccc(OC)c1	–	–	–	3.2µM	?	–
O=c1[nH]c2cc3c(cc2cc1CN(Cc1ccccc1)Cc1nnnn1Cc1ccco1)OCCO3	32µM	–	–	–	–	–
SMILES	15-hLO inh	HBB splice mod	GFP derepression	Tau filament bind	ALOX15B inhib	Ub-GFP proteasome
Nc1ncnc2c1ncn2[C@@H]1O[C@@H](CO)[C@H](O)[C@@H]1O	–	–	–	–	–	–
N#CC1=C2SCN(Cc3ccco3)CN2C(=O)CC1c1ccc(Cl)cc1 (centres undefined)	13µM	–[0.369 µM]	–	?	?	–
CC(C)C(=O)N(c1ccc2oc(=O)sc2c1)S(=O)(=O)c1ccccc1	·	·	·	·	–	·
S=c1[nH]nc(-c2cc(-c3ccco3)[nH]n2)n1-c1ccccc1	·	·	·	·	–	·
C=C(c1ccc(O)cc1)c1ccc(O)cc1	–	–	–	–	?	–
CC(C)c1ccc(O)c(N)c1	·	·	–	·	5µM	·
Cc1cc(C)c2cc(C#N)c(SCC(=O)NCc3ccco3)nc2c1	?	·	–	20µM	–	–
Cc1ccc(NC(=O)CSC2=C(C#N)C(c3ccc4c(c3)OCO4)C3=C(CCCC3=O)N2)c(C)c1 (centres undefined)	3.2µM	–	–	–	–	–
Cc1ccc2c(c1)[C@H]1OCC[C@H]1[C@@H](c1ccncc1)N2	–	–	–	–	–	–
COc1cccc(Nc2ncc3nc(C)c(=O)n(C)c3n2)c1	–	–	–[9.22 µM]	13µM	–	–
Cc1noc(C)c1C(=O)N1CCC2(CCCN(C(=O)Nc3cccc(F)c3)C2)CC1	–	–	–[9.22 µM]	–	–	–
c1ccc2c(NC3CC3)nc(-c3ccoc3)nc2c1	?	–	–[9.22 µM]	?	–	–
O=S(=O)(NCCOC12CC3CC(CC(C3)C1)C2)c1cccc2nsnc12	–	–	–	15.8µM	–	–
